Hits are enriched below; roughly 9% of the tested compounds scored in any of these assays.
HP1b chromo inh: blocks HP1-beta chromodomain binding to methylated histone tails. P83916. AlphaScreen HP1-beta / biotin-H3K9me3 peptide binding. Potency, µM (titrated, usually from 114 µM), for inactives: at the highest dose activity change, negative = inhibition, hits mostly inhibitors. hit rate 0.56% among 390,000. AID 540317; note: nearly all actives have a fitted effect of over 70% in size
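AlphaScreen: HP1-beta (50 nM) preformed 30 min with biotin-H3(1-18)K9me3 peptide (50 nM) in PBS pH 7.4, 0.01% Tween-20. Compound added for 30 min at RT, then streptavidin donor/nickel chelate acceptor beads (10 ug/mL) for 30 min.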
JMJD2A Tudor inh: JMJD2A Tudor domain (human) inhibition; AlphaScreen JMJD2A-Tudor / H3K4me3 peptide binding; Potency, µM (doses to about 114 µM), inactives show at the top dose activity change, negative = inhibition, actives largely listed as inhibitors; hit rate 4.4% among 390,000; O75164; note: % is set by controls: 0 for no effect and ±100 for the full control effect; nearly all actives have a fitted effect of over 50% in size
ALOX12 inh: ALOX12 (human) lipoxygenase inhibition. P18054. purified 12hLO, xylenol orange hydroperoxide absorbance. Potency, µM (titrated, usually from 108 µM), without a hit: at the highest dose activity change, negative = inhibition, hits mostly inhibitors. hit rate 1.1% among 580,000. AID 1671190; note: % is set by controls: 0 for no effect and ±100 for the full control effect
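Hydroperoxide product was detected by ferrous iron/xylenol orange as the 573 to 405 nm absorbance ratio. Arachidonic acid at 40 uM (final) was turned over for 30 min at room temperature by 150 nM human 12hLO, pH 7.0 Hepes buffer, after 15 min compound preincubation.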
BAZ2B inh: inhibitors of human BAZ2B bromodomain. Q9UIF8. Potency, µM (top dose mostly 114 µM), for the others: at the highest dose activity change, negative = inhibition, hits mostly inhibitors. AlphaScreen BAZ2B-H3K14Ac peptide displacement. hit rate 4.4% among 360,000; note: % is set by controls: 0 for no effect and ±100 for the full control effect; nearly all actives have a fitted effect of over 60% in size
Target sequence (Q9UIF8 whole entry, looked up): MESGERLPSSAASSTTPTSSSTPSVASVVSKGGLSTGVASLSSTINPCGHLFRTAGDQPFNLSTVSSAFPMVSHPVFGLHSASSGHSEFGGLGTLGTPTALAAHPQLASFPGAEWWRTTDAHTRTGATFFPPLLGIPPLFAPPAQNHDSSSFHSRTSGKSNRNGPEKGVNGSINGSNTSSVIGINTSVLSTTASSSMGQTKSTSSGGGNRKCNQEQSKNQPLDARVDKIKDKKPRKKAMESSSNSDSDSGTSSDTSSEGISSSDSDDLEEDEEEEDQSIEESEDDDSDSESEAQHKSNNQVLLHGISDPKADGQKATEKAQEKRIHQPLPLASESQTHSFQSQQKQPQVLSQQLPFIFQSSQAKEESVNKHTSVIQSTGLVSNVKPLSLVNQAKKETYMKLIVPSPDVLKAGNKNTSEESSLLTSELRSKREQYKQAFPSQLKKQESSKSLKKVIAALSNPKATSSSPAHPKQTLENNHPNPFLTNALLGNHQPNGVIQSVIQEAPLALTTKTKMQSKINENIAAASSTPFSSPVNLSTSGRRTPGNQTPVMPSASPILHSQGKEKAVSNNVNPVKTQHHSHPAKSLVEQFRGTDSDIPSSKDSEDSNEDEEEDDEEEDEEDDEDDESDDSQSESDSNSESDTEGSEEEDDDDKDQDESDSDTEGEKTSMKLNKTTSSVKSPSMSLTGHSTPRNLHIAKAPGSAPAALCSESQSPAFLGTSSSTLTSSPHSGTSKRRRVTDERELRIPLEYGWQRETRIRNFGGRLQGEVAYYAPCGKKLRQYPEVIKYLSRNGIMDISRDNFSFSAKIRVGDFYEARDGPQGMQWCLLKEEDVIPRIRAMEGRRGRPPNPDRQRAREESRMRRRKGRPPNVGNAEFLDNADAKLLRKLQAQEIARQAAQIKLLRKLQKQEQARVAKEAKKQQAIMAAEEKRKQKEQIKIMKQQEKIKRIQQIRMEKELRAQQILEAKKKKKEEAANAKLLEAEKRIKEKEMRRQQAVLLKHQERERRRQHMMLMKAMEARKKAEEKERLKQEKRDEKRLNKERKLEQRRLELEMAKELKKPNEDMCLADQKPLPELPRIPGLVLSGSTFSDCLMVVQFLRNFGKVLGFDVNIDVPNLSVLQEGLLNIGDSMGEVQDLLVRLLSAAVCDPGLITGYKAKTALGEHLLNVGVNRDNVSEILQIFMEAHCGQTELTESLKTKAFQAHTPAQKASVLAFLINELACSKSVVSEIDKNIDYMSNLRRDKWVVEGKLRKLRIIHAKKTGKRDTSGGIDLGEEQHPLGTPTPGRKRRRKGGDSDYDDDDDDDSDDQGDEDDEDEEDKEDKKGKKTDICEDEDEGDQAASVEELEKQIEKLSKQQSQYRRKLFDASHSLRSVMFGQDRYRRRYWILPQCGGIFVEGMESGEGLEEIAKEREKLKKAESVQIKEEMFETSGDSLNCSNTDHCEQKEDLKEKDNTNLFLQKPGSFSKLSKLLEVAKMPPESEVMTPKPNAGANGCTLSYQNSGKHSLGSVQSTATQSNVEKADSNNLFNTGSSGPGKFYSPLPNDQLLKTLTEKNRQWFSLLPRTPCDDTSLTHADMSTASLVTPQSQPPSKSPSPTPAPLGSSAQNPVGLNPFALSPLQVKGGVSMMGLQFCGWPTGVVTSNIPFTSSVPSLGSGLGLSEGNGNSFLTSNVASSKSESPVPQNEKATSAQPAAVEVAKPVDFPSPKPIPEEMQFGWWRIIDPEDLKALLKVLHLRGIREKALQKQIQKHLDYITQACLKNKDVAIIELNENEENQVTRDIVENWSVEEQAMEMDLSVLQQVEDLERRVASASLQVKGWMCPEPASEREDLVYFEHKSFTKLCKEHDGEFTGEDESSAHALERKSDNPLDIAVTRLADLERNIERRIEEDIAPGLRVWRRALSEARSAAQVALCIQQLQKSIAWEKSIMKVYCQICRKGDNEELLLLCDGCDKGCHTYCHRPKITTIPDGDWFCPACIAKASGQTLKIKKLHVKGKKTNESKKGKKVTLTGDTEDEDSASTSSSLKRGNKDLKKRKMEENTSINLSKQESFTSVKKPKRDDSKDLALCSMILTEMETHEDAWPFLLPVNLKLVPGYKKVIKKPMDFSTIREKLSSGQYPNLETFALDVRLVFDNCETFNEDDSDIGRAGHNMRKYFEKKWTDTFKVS
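Protein-peptide AlphaScreen: BAZ2B 50 nM, b-H3K14Ac 50 nM, 1x PBS pH 7.4 + 0.01% Tween-20. Preincubation 30 min RT; cpd 30 min RT (top 110 uM); beads 20 min RT, light-protected.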
PLK1 PBD block: blocks phosphopeptide binding to human PLK1 polo-box domain | AID 720504 | hit rate 2.8% among 360,000 | P53350 | Potency, µM, without a hit: max response, negative = inhibition, actives largely listed as inhibitors | Plk1 PBD binding of FITC phosphopeptide, fluorescence polarization; note: series mostly up to about 57 µM; % is set by controls: 0 for no effect and ±100 for the full control effect; nearly all actives have a fitted effect of over 65% in size
G9a block: G9a (human) methyltransferase inhibition; hit rate 8.8% among 350,000; Potency, µM (top dose mostly 102 µM), for the others: top-dose activity, negative = inhibition, usual class: inhibitors; Q96KQ7; G9a H3K9 monomethylation, AlphaScreen, 2 h; AID 504332; note: % is set by controls: 0 for no effect and ±100 for the full control effect; nearly all actives have a fitted effect of over 75% in size
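G9a (20 nM) was preincubated 15 min with compound, then reacted 2 h at room temperature with 500 nM biotin-H3K9 peptide and 20 µM SAM. Monomethyl-H3K9 detected by AlphaScreen using anti-H3K9me1 antibody.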
* marks the source's active call; other numbers are inactive results; ? = inconclusive; · = no result shown; [ ] = remark or other dose. Calls come from the whole dose curve; as a rule, active = well fitted curve in the direction sought with a large enough effect; inconclusive = small, poorly fitted or top-dose-only effect, or another doubt; inactive = no such curve, though single readings can be large; an effect the other way counts as inactive or inconclusive. Potency is the fitted concentration of half-maximal effect.

SMILES | HP1b chromo inh | JMJD2A Tudor inh | ALOX12 inh | BAZ2B inh | PLK1 PBD block | G9a block
CC12CC3CC(C)(C1)CC(C(=O)N1CCCC1)(C3)C2 | 18% | -5% | -8% | -15% | -20% | 42%
Cc1ccc(NC(=O)CN2CCc3cc4c(cc3C2C)OCCCO4)cc1C (stereo unspecified) | 14% | -19% | -9% | -13% | -5% | 3%[0.0925 µM]
CCC(C)Sc1nc(O)cc(=O)[nH]1 (stereo unspecified) | 25% | -1% | -13% | 7% | -2% | -5%[59 µM]
CN(C)S(=O)(=O)c1cccc(COC(=O)c2cc([N+](=O)[O-])ccc2N2CCOCC2)c1 | -1% | -25% | -1% | -3% | -5% | 56µM*
COc1ccc(NC(=O)Cn2c(=O)n(C(C)C)c(=O)c3oc4ccccc4c32)cc1Cl | 25% | -15% | -21% | -30% | · | 2%[59 µM]
Cc1ccc(S(=O)(=O)N2CCCc3cc(NC(=O)c4cccc(Cl)c4)ccc32)cc1 | 15% | -17% | 0% | -17% | · | 9%[59 µM]
O=S(=O)(CCN1CCCCC1)Oc1ccc(Cl)cc1Cl | 58% | -11% | -24% | -2% | 12µM* | ?
S=C(NCc1cccnc1)Nc1ccc(Cl)c(Cl)c1 | 13% | -1% | ? | -1% | -14% | -7%[2.33 µM]
CCOc1ccc(NC(=O)CN(C)C(=O)c2ccc3[nH]c4c(c3c2)CC(C)CC4)cc1OCC (stereo unspecified) | ? | ? | · | ? | 2% | 35µM*
Oc1cc(O)c(CN2CCOCC2)cc1CN1CCOCC1 | 71µM* | 79µM* | 0% | · | ? | ·
O=C(c1ccc(F)cc1)N1CCC(Cc2nc(-c3cnccn3)no2)CC1 | · | · | 34% | · | · | ·
CC(C)c1ccc(Nc2cc(C(=O)NCCCN(C)Cc3ccccc3)c3ccccc3n2)cc1 | 47% | -1% | -17% | 6% | · | -6%[59 µM]
N=C(N)c1cccc(OCc2cccnc2)c1 | · | · | 7.9µM* | · | · | ·
O=C1CCSc2ccc(S(=O)(=O)N3CCN(c4ccccc4F)CC3)cc2N1 | · | · | 5% | · | · | ·
CCOC(=O)C(=NC(C)(C)C)NNc1cc(Cl)ccc1Cl | -2% | ? | -13% | ? | -3% | 18µM*
COc1ccc(-n2c(-c3ccco3)n[nH]c2=S)cc1 | ? | 4.5µM* | ? | -3% | -8% | 4µM*
Cc1cc(C)c(S(=O)(=O)NCC23C=CC(O2)C2C(=O)N(c4ccccc4)C(=O)C23)c(C)c1 (stereo unspecified) | ? | 50µM* | -4% | ? | -8% | -15%[0.501 µM]
COc1ccc(C2C(C(C)=O)=C(O)C(=O)N2CCO)c(OC)c1 (stereo unspecified) | 11% | ? | ? | ? | -2% | 50µM*
Cc1cc(C)c(NC(=S)NC(=O)c2ccc(-c3ccccc3)cc2)c(C)c1 | ? | -29% | 22µM* | -38% | -8% | ?
CC(=C/C(=O)O)/C=C/c1ccc([N+](=O)[O-])cc1 | 32% | -7% | -22% | ? | -8% | 56µM*
CCOC(=O)N1CCN(C(=O)CN(c2cccc(C)c2)S(=O)(=O)c2ccc(C)cc2)CC1 | 16% | -29% | -14% | 1% | -8% | -40%[12.7 µM]
CC1=CC2=NC(=O)CC(C)(C(=O)N(CC(=O)NC3CCCC3)c3ccccc3C)N2C=C1 (stereo unspecified) | -1% | 7%[11.4 µM] | 0% | -15% | 30µM* | -2%[12.7 µM]
COC(=O)c1cccc2c1-c1ccccc1/C2=N\NC(N)=O | -3% | -15% | 0% | -7% | -11% | -8%[2.33 µM]
Cc1ccc(NC(=O)CSCC(=O)N(C)CC(=O)Nc2cccc(F)c2)cc1 | 20% | -6% | ? | 2% | -2% | 45µM*
CCOC(=O)C1CCN(C(=O)c2ccccc2NC(=O)c2ccc(Cl)cc2)CC1 | ? | ? | 0% | 6% | 15µM* | 4%[59 µM]
SMILES | HP1b chromo inh | JMJD2A Tudor inh | ALOX12 inh | BAZ2B inh | PLK1 PBD block | G9a block
Cc1cccc(C(=O)OCC(=O)NC(=O)c2ccccc2)c1O | 14% | -5% | 12% | 79µM* | 1% | -1%[0.501 µM]
COC(=O)CNC(=O)N1CCC(N2C(=O)C3(CCCC3)C2c2scnc2C)CC1 (stereo unspecified) | · | · | 29% | · | · | ·
Cn1nnc(NC(=S)NC(=O)c2ccc3ccccc3c2)n1 | · | · | 11µM* | · | -18% | ·
O=C(NNc1ccc(Cl)cc1)c1cccs1 | 19% | -30% | ? | -19% | -24% | 10µM*
O=C(CCNC(=O)c1ccc(Cl)cc1)NNC(=O)c1ccc(F)cc1 | 17% | -16% | -11% | 7% | 1% | 5%
Nc1[nH][nH]c(=O)c1N=Nc1cccc(Cl)c1 | -8% | ? | ? | ? | -18% | ?
COc1ccc(-c2cn(-c3ccc(SC(F)F)cc3)c3[n+]2CCC3)cc1OC | 37% | -14% | -9% | -29% | -17% | ?
O=S(=O)(NCc1ccc(F)cc1)c1ccc2[nH]c3c(c2c1)CCCCC3 | ? | 45µM* | ? | -26%[57.1 µM] | · | 8.9µM*
O=C1c2ccccc2S(=O)(=O)N1CCCCN1CCN(c2ncccn2)CC1 | · | · | -12%[22.9 µM] | · | · | 10%[12.7 µM]
Oc1c(Br)cc(Br)cc1/C=N/N1CCN(Cc2ccccc2)CC1 | 14% | -27% | -27% | 0% | -4% | -10%[59 µM]
COc1ccc(S(=O)(=O)N(C)C[C@H]2Oc3ccc(NC(=O)Cc4cn(C)c5ccccc45)cc3C(=O)N([C@@H](C)CO)C[C@@H]2C)cc1 | 29% | -27% | -17% | · | 0% | ·
CCc1ccccc1N1CC23C=CC(O2)C(C(=O)O)C3C1=O (stereo unspecified) | 10% | 22µM* | 355% | -5% | 27µM* | -23%[59 µM]
NS(=O)(=O)c1ccc(CNC(=O)c2ccccn2)cc1 | 56% | 4%[11.4 µM] | ? | 79µM* | -9% | 5%[59 µM]
Cc1ccc(S(=O)(=O)N2CCN(CC(=O)NC(C)c3ccccc3)CC2)cc1 (stereo unspecified) | 14% | -13% | -1% | 8% | -8% | 7%
CCc1ccc(NC(=O)/C(C#N)=C/c2cc3ccc(C)cc3nc2N2CCOCC2)cc1 | 22% | -2% | -18% | -5% | -8% | 24%[59 µM]
Cc1c2cnn(CC(=O)Nc3c(F)c(F)cc(F)c3F)c(=O)c2c(C)n1Cc1ccccc1F | -16% | ? | 20µM* | 56µM* | ? | ?
COc1ccc(C2C(C(=O)c3ccco3)=C(O)C(=O)N2CCN2CCOCC2)c(OC)c1 (stereo unspecified) | 31% | ? | ? | -32% | -16% | 35µM*
N[C@@H](CO)c1cn([C@@H](Cc2cc3ccccc3[nH]2)C(=O)N2CCNCC2)nn1 | 27% | 79µM* | ? | 50µM* | -13% | -6%[12.7 µM]
S=c1[nH]nc(-c2ccc(Br)cc2)n1-c1ccc2c(c1)OCCO2 | 9% | 71µM* | ? | ? | ? | 1.6µM*
O=C(c1ccc(N2CCOCC2)nc1)N1CCOCC1 | 25% | -2% | 9% | 9% | -4% | 8%

Source: PubChem BioAssay (National Center for Advancing Translational Sciences (NCATS))
